This note sets out measurements from PubChem BioAssay (NCI).

Common to all, as to test: NCI-60 one-dose screen, 48 h (100 = growth as untreated, 0 = no growth, -100 = all killed)
What all share (conditions): 10 µM unless noted

Test [1] deals with HT29 colon.
Test [2] relates to SNB-75 CNS.
Test [3] deals with SNB-19 CNS.
The subject of test [4] is U251 CNS.
The test system of test [5] is PC-3 prostate.
The test system of test [6] is UACC-62 melanoma.
For test [7], the system named is SK-MEL-28 melanoma.
For test [8], the system named is SN12C renal.
Test [9] deals with UO-31 renal.
In test [10] the test system is TK-10 renal.
Test [11] deals with ACHN renal.
The test system of test [12] is CAKI-1 renal.
Test [13] deals with A498 renal.
Test [14] deals with CCRF-CEM leukemia.
In test [15] the test system is MOLT-4 leukemia.
Test [16] has as its system SR leukemia.
In test [17] the test system is SK-MEL-5 melanoma.
The test system of test [18] is LOX IMVI melanoma.
Test [19] has as its system SK-MEL-2 melanoma.
Test [20] has as its system EKVX NSCLC.

The structures appear in SMILES notation. The panel holds about 83,000 compounds, 20% with a hit somewhere; the sample as a whole holds those more often.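 96-well plates, one dose, 48 hours. Percent growth reported; active if below 10.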 A number with no mark means an inactive call. The source made the active and inactive calls.

Consider `CCOc1nc(-c2ccccc2)cc2c(O)c(C(=O)n3nc(C)cc3C)[nH]c(=O)c12`, for which the growth was 104% in test [1]; 94.4% in test [2]; 102% in test [3]; 99.5% in test [4]; 101% in test [5]; 110% in test [6]. For the same molecule, the growth in test [7] is 109%; in [8] it was 101%; in test [9] it was 96%; in [10], 108%; in test [11], 100%; in test [12], 119%. Also, the growth was 101% in test [13], 96.5% in test [14], 99% in test [15] and 96.2% in test [16].
With `Cc1nn(-c2ccccc2)c2ncc3c(c12)C(=O)N(Cc1ccccc1)C3=O`, the growth is 53.5% in test [1]; -27.1% (active) in test [2]; 47.9% in test [3]; 8.03% (active) in [4]; 99.5% in test [17]; 75% in test [6]. Moreover, the growth in [18] was 37.2%; in test [7], 91.9%; in test [19], 113%; in [20] it was 37.3%; in test [8], 23.7%; in test [9], -30.5% (active). Besides, the growth in test [10] is -26% (active); in test [11], -21.7% (active); in test [12] it was -0.521% (active); in test [13], -10.2% (active).
As for `N=c1ccn2c(n1)O[C@@H]1[C@@H](O)[C@H](CO)O[C@@H]12`, the growth is 54.2% in test [1]; 82.8% in [2]; 64.8% in test [3]; 52.2% in test [4]; 57.9% in [5]; 81.2% in test [6]. Also, the growth in test [18] was 67.9%; in test [7] it was 69.9%; in [20], 98.8%; in test [8] it was 54.3%; in [9], 15.5%; in test [10], 67.2%. Also, the growth in test [11] is 11.8%; in test [12], 55.3%; in [13], 99.3%; in test [14], 31.5%; in test [15] it was 28.2%.
In the case of `C=CCCCCCCCCC(=O)[O][Sn]([CH2]CCC)([CH2]CCC)[CH2]CCC`, the growth in test [1] is -76.3% (active); in [2], -98.2% (active); in [3] it was -79.2% (active); in test [4] it was -74% (active); in test [5], -93.5% (active); in test [6] it was -90.4% (active). Besides, the growth is -90.9% (active) in [18]; -93.5% (active) in test [7]; -71.2% (active) in [19]; -55.1% (active) in test [20]; -82% (active) in test [8]; -88.7% (active) in test [9]. Further, the growth was -92.2% (active) in test [10]; -99.6% (active) in test [11]; -89.4% (active) in test [12]; -97.3% (active) in test [13]; 4.17% (active) in test [15].
As to `COc1ccc(/C=C2\COc3ccc(O)c(O)c3C2=O)cc1OC`, the growth is 8.1% (active) in test [1]; 42.1% in [2]; 22.4% in test [3]; 5.85% (active) in test [4]; 11.7% in test [5]; -29.4% (active) in test [6]. Also, the growth was -68% (active) in [18]; 57.2% in test [7]; 76% in [19]; 42.2% in [20]; -67.7% (active) in test [8]; -87.9% (active) in [9]. The growth in test [10] is 5.44% (active); in test [11], -56.3% (active); in test [12], 11.1%; in test [13], 105%; in test [14] it was -13.9% (active); in test [15], -21.5% (active). For the same molecule, the growth in test [16] is -1.26% (active).
With `CCOC(=O)c1c2c(c(C)n1Cc1ccc(OC)cc1)-c1nc(N)ncc1CC2`, the growth in [1] is 110%; in test [2] it was 103%; in [3], 111%; in test [4], 106%; in test [17], 110%; in test [6], 87.3%. The growth in test [18] was 104%; in test [7] it was 112%; in [19], 119%; in test [20], 98.8%; in [8] it was 95.3%; in test [9], 90%. Also, the growth in test [10] was 130%; in test [11] it was 106%; in [12] it was 101%; in test [13] it was 111%; in test [14] it was 126%; in test [15], 93.6%.
Take `Nc1c2ccccc2nc2ccccc12` (tested in a mixture with another compound): the growth in [1] is 0.0152% (active); in [2], 31.9%; in test [3] it was 29.4%; in test [4] it was 13.7%; in test [5] it was 17%; in [6], 5.82% (active). Further, the growth was 4.92% (active) in test [18]; 36.2% in test [7]; -5.63% (active) in test [19]; 22.6% in [20]; 20.1% in test [8]; 14.9% in test [9]. The growth in [10] was 15.5%; in test [11], 8.26% (active); in test [12], 20.2%; in test [13], 0.179% (active); in [14] it was 26.2%; in [15], 15.4%.
For `CCOc1cccc(C2CC(=O)Nc3cc4c(cc32)OCO4)c1` (stereo not given), the growth is 89.1% in test [1]; 104% in test [2]; 100% in [3]; 85.1% in test [4]; 81.7% in test [5]; 90.9% in [6]. The growth in [18] was 93.8%; in test [7], 99.9%; in [19], 83.1%; in test [20], 83.8%; in test [8], 104%; in [9], 68.6%. In addition, the growth in test [10] is 86.2%; in test [11], 89.7%; in test [12], 64%; in [13], 66.5%; in test [14], 72.7%; in test [15], 78.2%. Also, the growth in test [16] was 57.5%.
